Screening results: PubChem, National Center for Advancing Translational Sciences (NCATS)
This is a sample that favours compounds with a hit; in the whole collection about 7.4% have one here.
SMN2 splice enh = SMN2 splice variant enhancement. 210,000 tested, 2.8% active. HEK293 SMN2-luciferase splicing reporter, luminescence, 30-36 h. Potency, µM (top dose mostly 46.1 µM), for the others: at the highest dose activity change, positive = activation, hits mostly activators; further: % of control where 0% means no effect; nearly all actives have a fitted effect of over 55% in size
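HEK293 cells carry an SMN2 […]–luciferase reporter in which exon 7 inclusion puts luciferase in frame. Cells were plated 10-12 h before compound addition, then incubated 30-36 h at 37C. ONE-Glo luminescence was read; sodium butyrate at 4.5 mM final served as control.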
FLuc modulator = firefly luciferase modulation, counter-screen for miR-21 project. P08659. purified FLuc, Km substrates, luminescence inhibition. Potency, µM (titrated, usually from 57.5 µM), for inactives: top-dose activity change, negative = inhibition, most hits filed as inhibitors. 360,000 tested, 6.9% active. AID 588342;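 further: plate controls were vehicle for no effect and reference inhibitor for full effect; nearly all actives have a fitted effect of over 55% in size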
Target sequence (P08659 whole entry, looked up): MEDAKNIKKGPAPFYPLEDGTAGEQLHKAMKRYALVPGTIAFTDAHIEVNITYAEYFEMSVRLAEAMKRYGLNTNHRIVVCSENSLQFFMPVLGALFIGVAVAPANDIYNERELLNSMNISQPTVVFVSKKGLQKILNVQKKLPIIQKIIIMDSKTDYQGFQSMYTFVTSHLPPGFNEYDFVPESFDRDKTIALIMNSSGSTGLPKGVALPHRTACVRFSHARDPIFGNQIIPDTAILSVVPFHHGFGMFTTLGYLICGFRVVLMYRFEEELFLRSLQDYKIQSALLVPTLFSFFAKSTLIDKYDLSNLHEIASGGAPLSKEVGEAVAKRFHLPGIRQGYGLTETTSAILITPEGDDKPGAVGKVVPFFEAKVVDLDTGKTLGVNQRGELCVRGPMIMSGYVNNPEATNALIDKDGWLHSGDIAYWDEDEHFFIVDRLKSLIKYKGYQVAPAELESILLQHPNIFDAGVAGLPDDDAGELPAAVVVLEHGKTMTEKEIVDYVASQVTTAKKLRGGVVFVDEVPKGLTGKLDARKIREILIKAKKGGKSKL
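Biochemical qHTS of compounds, final roughly 60 µM downward over six points, against 10 nM purified firefly luciferase using Km concentrations of substrates (10 uM D-luciferin, 10 uM ATP) in Tris acetate pH 7.5 buffer; luminescence output.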
NPC1 prom act = NPC1 promoter activation; Huh7 NPC1 promoter luciferase reporter, 24 h; Potency, µM (top dose mostly 9.22 µM), without a hit: at the highest dose activation, most hits filed as activators; 320,000 tested, 2.4% active; further: % of control where 0% means no effect; nearly all actives have a fitted effect of over 60% in size
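Huh7 reporter cells (NPC1 promoter driving luciferase) are dosed with compound for 24 h at 37 °C, 5% CO2; luciferase detection reagent is then added and luminescence measured after 10 min at ambient temperature.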
Luc counter = Kinase-Glo luciferase inhibition (counter-screen); Potency, µM (series often up to 38.3 µM), without a hit: top-dose activity change, negative = inhibition, most hits filed as inhibitors; Kinase-Glo luciferase, ATP luminescence, 8 min; Q27757; 200,000 tested, 0.28% active; further: on the % scale 0 is the no-effect control and ±100 the full control effect; nearly all actives have a fitted effect of over 60% in size
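Compound is pinned into ATP-containing buffer (10 uM ATP, imidazole pH 7.2, 7 mM MgCl2). Kinase-Glo luciferase reagent is then added. Light output is recorded following an 8-min room-temperature incubation.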
ELG1 genotoxic = inducers of genotoxicity in HEK293T ELG1-luciferase cells; HEK293T ELG1-luciferase reporter, luminescence, 16 h; 330,000 tested, 1.3% active; Potency, µM (series often up to 46 µM), inactives show at the top dose activity change, positive = activation, usual class: activators; further: % of control where 0% means no effect; nearly all actives have a fitted effect of over 60% in size
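Genotoxicity was scored as increased ELG1-luciferase reporter signal, measured by ONE-Glo luminescence (30 min, room temperature). Compound or vehicle exposure of the HEK293T reporter cells lasted 16 hr at 37°C.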
Rab9 promoter act = Rab9 promoter activation; Huh7 Rab9 promoter-luciferase reporter, luminescence, 24 h; Potency, µM (series often up to 9.22 µM), for the others: top-dose activation, negative = inhibition, actives largely listed as activators; 320,000 tested, 2.8% active; AID 485297; further: % of control where 0% means no effect; nearly all actives have a fitted effect of over 60% in size
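Luciferase signal after 10 min detection reagent at ambient indicates Rab9 promoter upregulation; stably transfected Huh7 cells were treated 24 h with compound in DMSO at 37 °C, 5% CO2.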
* marks the source's active call; other numbers are inactive results; u = inconclusive; x = no result shown; [ ] = another dose, or the depositor's remark. The call rests on the fitted dose curve; in most records, active means well fitted curve in the direction sought with a large enough effect; inconclusive means small, poorly fitted or top-dose-only effect, or another doubt; inactive means no such curve, though single readings can be large; an effect the other way counts as inactive or inconclusive. Potency means the concentration at half of the fitted maximal effect.

SMILES	SMN2 splice enh	FLuc modulator	NPC1 prom act	Luc counter	ELG1 genotoxic	Rab9 promoter act
Cc1cccc(N2CCN(C(=O)c3cn(C4CCCCC4)c(=O)c4c3c3ccccc3n4C)CC2)c1C	-5%	2%	x	x	x	x
COc1ccc(S(=O)(=O)Nc2cccc(-c3ccc(N4CCCCCC4)nn3)c2)cc1	x	6.7µM*	x	x	x	x
O=C1C(C=NCCCN2CCCC2=O)=C(O)c2ccccc21	u	19µM*	u	7%	18µM*	u
Cc1ccc(C)c(NC(=O)CSc2nncn3c2cc2sccc23)c1	x	4%	x	x	x	x
O=c1n(Cc2ccccc2)nc2n1-c1ccccc1SC2	x	-18%	u	x	8%	u
O=C(/C=C/c1cccc2ccccc12)N1CCOCC1	x	15µM*	u	x	u	u
COc1cc2c(cc1NC(=O)COc1ccccc1OC)oc1ccccc12	6%	3%	13%	-3%	u	-4%
CC(C)c1ccc(Nc2nc3ccc(C(=O)c4ccccc4)cc3n3cnnc23)cc1	x	-5%	x	x	x	x
CCOc1ccc(Nc2nc(-c3cccc(Cl)c3)c3c(n2)-c2ccccc2OC3)cc1	x	12µM*	x	x	x	x
Cn1cc(-c2nnc(-c3ccccc3)o2)c2ccccc21	2.5µM*	0.67µM*	2.5µM*	-9%	u	2.2µM*
O=C(Nc1cc(Cl)ccc1Cl)c1noc2c1CCCC2	x	-9%	2%	x	1%	-2%
Cc1nc2ccc(S(=O)(=O)NC(C(=O)N3CCN(c4cccc(Cl)c4)CC3)C(C)C)cc2s1 (stereo not given)	-1%	-2%	x	x	x	x
C=CCn1c(-c2cc3c(s2)CCC(CC)C3)n[nH]c1=S (stereo not given)	26%	30µM*	10%	-2%	0%	28%
Cc1cccc(NC(=O)c2cn(-c3ccccc3)nc2-c2ccccc2)c1	8%	13µM*	-2%	2%	1%	-1%
COC(=O)c1ccc(C2c3c(oc4ccccc4c3=O)C(=O)N2c2nc(C)c(C(=O)OC)s2)cc1 (stereo not given)	12%	-9%	x	x	x	x
COc1ccccc1-c1nnc(SCC(=O)c2ccc(F)cc2)n1-c1ccccc1	-2%	-19%	x	x	x	x
C=C1C[C@@]23CC[C@H]4[C@@](C)(CCC[C@@]4(C)C(=O)OC4OC(CO)C(O)C(O)C4O)[C@@H]2CC[C@]1(OC1OC(CO)C(O)C(O)C1OC1OC(CO)C(O)C(O)C1O)C3 (stereo not given in full)	x	x	-5%[46.1 µM]	x	x	-8%[46.1 µM]
Cc1ccc(OCC(=O)Nc2ccc3c(c2)OCO3)c([N+](=O)[O-])n1	20µM*	6µM*	u	-2%	u	u
CCOc1ccc(NC(=O)Nc2ccc3snnc3c2)cc1	13%	-3%	x	x	x	x
CC(C)(C)c1ccc(-c2conc2N)cc1	18µM*	2.7µM*	u	-6%	12%	2.5µM*
O=C(Nc1ccc2nn(-c3ccccc3)nc2c1)c1ccc(Br)o1	3%	1%	3%	-2%	u	4%
CCOc1ccc(NC(=O)CSc2nnc(Cc3csc(C)n3)o2)cc1	x	2%	-9%	x	-1%	0%
O=C(c1ccc(Br)cc1)N1CCC(C(=O)N2CCN(c3ccccc3)CC2)CC1	x	-4%	-5%	x	-11%	1%
OC[C@H]1O[C@@H](n2cnc3cncnc32)[C@H](O)[C@@H]1O	-24%	x	7%[46.1 µM]	1%	x	-2%[46.1 µM]
Brc1ccc(-c2cn3cccnc3n2)cc1	7.9µM*	8.5µM*	u	-11%	2.9µM*	2.2µM*
SMILES	SMN2 splice enh	FLuc modulator	NPC1 prom act	Luc counter	ELG1 genotoxic	Rab9 promoter act
Cc1ccc(S(=O)(=O)N2CCN(C(=O)CC(C)C)CC2)cc1	x	15µM*	4µM*	-7%	u	1.1µM*
N#CCCN1CCCc2cc(N=Nc3ccc(C(F)(F)F)cc3)ccc21	x	13µM*	u	x	11%	u
O=c1n(Cc2ccccc2Cl)nc2n1-c1ccccc1SC2	x	24µM*	u	x	u	3.5µM*
O=C(O)[C@@H]1[C@@H]2C[C@H]3c4[nH]c5ccccc5c4CCN3C[C@@H]2CC[C@@H]1O	-7%[20.6 µM]	x	x	-1%[17.1 µM]	x	x
O=C(Nc1nnc(S(=O)(=O)N2CCCc3ccccc32)s1)c1ccc(Cl)cc1	x	2%	x	x	x	x
O=C(Nc1ccc(F)cc1F)c1cc2c(=O)n3ccccc3nc2s1	-7%	-6%	x	x	x	x
CCn1nnc2cc(C(=O)Nc3cccc(C)c3C)ccc21	x	-7%	x	x	x	x
Cc1onc(-c2ccccc2Cl)c1C(=O)NCC1CCCO1 (stereo not given)	0%	0%	-4%	-2%	1%	-6%
COc1cccc(NC(=O)Cn2c(=O)n(-c3ccc(C)cc3)c(=O)c3ccc(C(=O)NCc4ccco4)cc32)c1	-12%	0%	x	x	x	x
CC(=O)Nc1c(C)nn(-c2ccccc2)c1N1CCC(C(=O)NCc2ccc(Cl)cc2)CC1	x	3%	x	x	x	x
Oc1cc(NCc2cccnc2)ccc1-c1nc2ccccc2o1	11µM*	7.6µM*	1.4µM*	-1%	u	u
CN1C(=O)S/C(=C/c2ccc(OCc3cccc(C(=O)O)c3)cc2)C1=O	x	2.7µM*	0.4µM*	x	u	0.28µM*
COc1cc2nc(Nc3cccc(C)c3)nc(N)c2cc1OC	7%	5.4µM*	x	x	x	x
Cn1cccc1C(=O)NC(=O)COC(=O)CC12CC3CC(CC(C3)C1)C2	-7%	17µM*	1%	3%	6%	-4%
Cc1ccc(-c2nc3cc(NC(=O)C(C)C)ccc3o2)cc1	0.56µM*	1.1µM*	0.35µM*	-14%	u	0.1µM*
O=C(NCCCN1CCN(c2cccc(Cl)c2)CC1)c1ccc2nc(Cc3ccccc3)oc2c1	x	-1%	x	x	x	x
COC(=O)c1ccc(C=O)cc1	-14%	x	x	x	x	x
COc1ccc(CC(=O)NCC(=O)N=Nc2c(O)[nH]c3ccccc23)cc1	x	2%	2%	x	1%[9.26 µM]	6%
COc1ccc(C(=O)NCc2ccc3c(c2)CCN3C(=O)c2cccc(C)c2)cc1OC	x	-17%	x	x	x	x
Cc1ccc(NC(=O)C(Cc2ccccc2)n2cccc2)c(C)c1 (stereo not given)	-11%	-18%	x	x	x	x
CC(=O)N1N=C(c2ccc(C)o2)CC1c1ccc(Br)cc1 (stereo not given)	u	u	2.5µM*	-1%	u	u
CC(=O)c1cccc(NC(=O)c2c(-c3ccccc3)c(-c3ccccc3)nn(C)c2=O)c1	-9%	-4%	x	x	x	x
CN1CCN(c2ccc(NC(=O)N3CCc4ccccc43)cc2)CC1	x	0.76µM*	0.32µM*	x	0.46µM*	0.11µM*
CCCCNC(=S)Nc1ccc(SC(F)F)cc1	10%	17µM*	10%	-1%	-1%	19%
O=C(O)Cc1ccc(NC(=O)c2cnccn2)cc1	-7%	u	-1%	-9%	0%	0%
COc1ccc(NC(=O)c2ccccc2NC(=O)c2cccs2)cc1	x	15µM*	16%	x	u	22%
